About 7,900 targets were measured; listed, in parts, are those with a hit and a random draw of the rest. About 0.6% of all pairs of compound and target were hits. Values without a mark were called inactive.
Legend:
Assay in all cases: log2 fold change, soluble protein after heating vs DMSO (PISA); higher = thermal stabilisation; K562 cells, 10 uM, 30 min; active = over 0.2 and 3.5 SD of the protein, either way, in both replicates (recomputed)
[1] = compound: CC1=C(C=C(C=C1)NC(=O)C2=CC(=CC=C2)C(C)(C)C#N)NC3=CC4=C(C=C3)N=CN(C4=O)C
Method in brief: (§1)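 Thermal stability values are relative to control samples and come from duplicates. They are expressed as log2 fold changes. For measurement, K562 cells (2×10^6 cells/mL) received 10 μM compound for 30 min, and aliquots were heated for 3 min over 48°C-58°C, pooled, and extracted at 4°C in PBS with 0.5% NP-40. Soluble protein, the supernatant after 21,000xg for 90 min, was quantified by TMTpro 16plex LC-MS/MS with equalised channel sums.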

[2] = compound: CC1=C(C=C(C=C1)NC(=O)C2=CC(=CC=C2)N(C)C)NC(=O)C3=CC=C(C=C3)O
Method in brief: as §1

[3] = compound: CC1=CC=C(C=C1)SC2=C3C=C(SC3=CN=C2)C(=O)N
Method in brief: as §1

[4] = compound: CC1=NC(=CC=C1)C2=C(N=C(N2)C(C)(C)C)C3=CC4=NC=CN=C4C=C3
Method in brief: as §1

Nexturastat A = compound: CCCCN(Cc1ccc(C(=O)NO)cc1)C(=O)Nc1ccccc1 [Nexturastat A]
Method in brief: as §1

vemurafenib = compound: CCCS(=O)(=O)Nc1ccc(F)c(C(=O)c2c[nH]c3ncc(-c4ccc(Cl)cc4)cc23)c1F [vemurafenib]
Method in brief: as §1

[5] = compound: CCCS(=O)(=O)Nc1ccc(F)c(C(=O)c2c[nH]c3ncc(Cl)cc23)c1F
Method in brief: as §1

[6] = compound: CCCc1cc(C)[nH]c(=O)c1CNC(=O)c1cc(-c2ccnc(N3CCN(C)CC3)c2)cc2c1cnn2C(C)C
Method in brief: as §1

givinostat = compound: CCN(CC)Cc1ccc2cc(COC(=O)Nc3ccc(C(=O)NO)cc3)ccc2c1 [givinostat]
Method in brief: as §1

barasertib = compound: CCN(CCCOc1ccc2c(Nc3cc(CC(=O)Nc4cccc(F)c4)[nH]n3)ncnc2c1)CCOP(=O)(O)O [barasertib]
Method in brief: as §1

Chain of UniProt P15531 (P15531 whole entry, looked up): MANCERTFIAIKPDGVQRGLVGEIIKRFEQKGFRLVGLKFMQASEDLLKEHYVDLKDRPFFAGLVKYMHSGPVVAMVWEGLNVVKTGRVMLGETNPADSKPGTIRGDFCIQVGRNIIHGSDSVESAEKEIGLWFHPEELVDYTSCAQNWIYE
Chain of UniProt Q92692 (Q92692 whole entry, looked up): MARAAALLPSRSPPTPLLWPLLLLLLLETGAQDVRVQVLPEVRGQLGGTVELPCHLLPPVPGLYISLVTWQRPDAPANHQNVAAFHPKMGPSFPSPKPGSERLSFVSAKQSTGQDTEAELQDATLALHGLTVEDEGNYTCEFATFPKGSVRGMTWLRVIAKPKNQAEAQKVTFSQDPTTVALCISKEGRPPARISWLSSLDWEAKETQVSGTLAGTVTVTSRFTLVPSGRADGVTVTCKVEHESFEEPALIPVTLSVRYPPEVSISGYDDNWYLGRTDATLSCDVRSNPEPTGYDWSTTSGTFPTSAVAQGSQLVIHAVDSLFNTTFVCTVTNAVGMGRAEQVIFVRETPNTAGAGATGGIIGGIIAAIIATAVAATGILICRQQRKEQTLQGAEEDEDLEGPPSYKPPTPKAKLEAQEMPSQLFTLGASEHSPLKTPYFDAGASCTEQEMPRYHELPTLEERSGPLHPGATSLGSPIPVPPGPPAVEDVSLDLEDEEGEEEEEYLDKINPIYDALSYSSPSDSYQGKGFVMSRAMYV
Chain of UniProt Q12986 (Q12986 whole entry, looked up): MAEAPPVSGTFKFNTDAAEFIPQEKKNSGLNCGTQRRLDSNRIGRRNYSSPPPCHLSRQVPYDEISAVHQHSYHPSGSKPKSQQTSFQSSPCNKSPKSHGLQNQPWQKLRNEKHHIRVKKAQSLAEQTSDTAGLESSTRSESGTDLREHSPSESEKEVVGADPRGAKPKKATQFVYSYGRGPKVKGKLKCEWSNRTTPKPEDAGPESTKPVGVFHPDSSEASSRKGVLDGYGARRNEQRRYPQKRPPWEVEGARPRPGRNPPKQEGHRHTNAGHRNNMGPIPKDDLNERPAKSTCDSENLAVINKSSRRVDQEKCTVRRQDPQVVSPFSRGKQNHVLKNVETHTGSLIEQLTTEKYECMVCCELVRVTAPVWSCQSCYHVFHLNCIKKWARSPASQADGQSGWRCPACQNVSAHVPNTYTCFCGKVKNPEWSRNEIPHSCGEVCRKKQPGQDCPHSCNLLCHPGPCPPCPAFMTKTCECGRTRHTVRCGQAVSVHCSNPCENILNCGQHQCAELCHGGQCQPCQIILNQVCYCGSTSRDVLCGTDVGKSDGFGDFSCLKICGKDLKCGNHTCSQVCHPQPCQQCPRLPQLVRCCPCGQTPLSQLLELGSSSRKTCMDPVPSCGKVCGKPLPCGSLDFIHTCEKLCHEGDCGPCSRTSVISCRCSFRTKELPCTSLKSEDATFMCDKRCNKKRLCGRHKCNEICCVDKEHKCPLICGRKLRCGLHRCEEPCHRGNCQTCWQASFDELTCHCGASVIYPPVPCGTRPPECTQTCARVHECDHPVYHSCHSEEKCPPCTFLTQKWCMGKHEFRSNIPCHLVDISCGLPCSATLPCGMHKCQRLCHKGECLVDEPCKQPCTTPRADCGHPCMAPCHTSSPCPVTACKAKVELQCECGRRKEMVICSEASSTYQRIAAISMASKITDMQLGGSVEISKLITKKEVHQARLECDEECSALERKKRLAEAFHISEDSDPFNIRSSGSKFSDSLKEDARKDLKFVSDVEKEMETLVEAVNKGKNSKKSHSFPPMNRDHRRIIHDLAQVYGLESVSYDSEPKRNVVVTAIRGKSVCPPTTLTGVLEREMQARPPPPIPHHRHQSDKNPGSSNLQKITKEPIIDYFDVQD
Chain of UniProt Q96DE0 (Q96DE0 whole entry, looked up): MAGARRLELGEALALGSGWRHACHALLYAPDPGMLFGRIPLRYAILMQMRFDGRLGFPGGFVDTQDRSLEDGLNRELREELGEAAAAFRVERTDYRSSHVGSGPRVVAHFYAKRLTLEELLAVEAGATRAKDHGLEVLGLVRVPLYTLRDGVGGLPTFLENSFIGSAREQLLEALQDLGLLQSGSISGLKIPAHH
Chain of UniProt Q14980 (Q14980 whole entry, looked up): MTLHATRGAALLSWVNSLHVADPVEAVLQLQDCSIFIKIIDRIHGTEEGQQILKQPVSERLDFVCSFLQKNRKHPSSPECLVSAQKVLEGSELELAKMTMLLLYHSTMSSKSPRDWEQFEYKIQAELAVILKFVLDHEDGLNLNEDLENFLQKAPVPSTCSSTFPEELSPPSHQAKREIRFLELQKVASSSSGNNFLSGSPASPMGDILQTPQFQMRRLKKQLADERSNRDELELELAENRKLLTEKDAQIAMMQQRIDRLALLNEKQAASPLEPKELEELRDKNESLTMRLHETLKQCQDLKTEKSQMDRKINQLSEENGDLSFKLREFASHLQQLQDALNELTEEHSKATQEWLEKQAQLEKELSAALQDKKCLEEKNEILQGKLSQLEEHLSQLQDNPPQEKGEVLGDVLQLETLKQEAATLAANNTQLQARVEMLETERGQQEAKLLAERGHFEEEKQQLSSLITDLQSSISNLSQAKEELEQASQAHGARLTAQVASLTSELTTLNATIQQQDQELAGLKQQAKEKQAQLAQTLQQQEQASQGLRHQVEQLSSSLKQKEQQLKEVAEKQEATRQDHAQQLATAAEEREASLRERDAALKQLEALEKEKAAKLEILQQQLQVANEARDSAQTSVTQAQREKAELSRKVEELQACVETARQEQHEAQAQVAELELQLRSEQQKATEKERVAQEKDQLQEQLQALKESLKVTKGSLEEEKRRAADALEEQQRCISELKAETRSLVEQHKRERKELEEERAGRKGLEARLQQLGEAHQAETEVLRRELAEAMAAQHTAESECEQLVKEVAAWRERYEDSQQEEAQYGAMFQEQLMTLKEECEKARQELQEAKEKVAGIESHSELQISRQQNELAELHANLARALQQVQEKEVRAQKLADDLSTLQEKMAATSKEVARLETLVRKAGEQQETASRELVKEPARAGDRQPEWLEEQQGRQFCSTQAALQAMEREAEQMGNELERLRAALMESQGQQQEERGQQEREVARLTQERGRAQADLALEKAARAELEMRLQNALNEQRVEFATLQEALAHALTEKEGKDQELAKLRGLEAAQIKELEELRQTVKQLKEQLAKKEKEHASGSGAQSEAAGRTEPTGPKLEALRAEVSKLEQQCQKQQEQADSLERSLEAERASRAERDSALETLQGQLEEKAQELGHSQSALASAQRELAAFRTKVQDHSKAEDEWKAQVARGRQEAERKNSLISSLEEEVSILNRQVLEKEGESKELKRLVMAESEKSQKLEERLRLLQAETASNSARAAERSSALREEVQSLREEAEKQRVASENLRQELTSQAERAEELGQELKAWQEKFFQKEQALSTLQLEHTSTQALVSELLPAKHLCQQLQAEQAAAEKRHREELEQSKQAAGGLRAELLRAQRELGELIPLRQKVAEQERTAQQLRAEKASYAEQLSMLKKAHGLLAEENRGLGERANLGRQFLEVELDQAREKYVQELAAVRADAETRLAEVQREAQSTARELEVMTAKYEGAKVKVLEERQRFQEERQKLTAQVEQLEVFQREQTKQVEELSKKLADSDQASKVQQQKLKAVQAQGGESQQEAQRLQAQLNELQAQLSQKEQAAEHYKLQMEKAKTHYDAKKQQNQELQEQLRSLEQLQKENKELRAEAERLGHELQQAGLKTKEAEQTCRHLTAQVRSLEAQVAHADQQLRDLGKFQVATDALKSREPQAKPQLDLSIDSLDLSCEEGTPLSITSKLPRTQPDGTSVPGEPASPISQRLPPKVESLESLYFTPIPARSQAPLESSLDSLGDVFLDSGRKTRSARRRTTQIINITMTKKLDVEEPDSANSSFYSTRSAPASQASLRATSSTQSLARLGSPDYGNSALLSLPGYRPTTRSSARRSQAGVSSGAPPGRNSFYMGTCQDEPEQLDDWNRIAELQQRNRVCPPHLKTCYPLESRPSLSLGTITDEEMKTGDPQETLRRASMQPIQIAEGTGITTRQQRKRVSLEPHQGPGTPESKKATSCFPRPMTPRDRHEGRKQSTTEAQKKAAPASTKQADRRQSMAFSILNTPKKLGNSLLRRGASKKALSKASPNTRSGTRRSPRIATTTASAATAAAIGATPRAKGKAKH
Chain of UniProt Q68DK7 (Q68DK7 whole entry, looked up): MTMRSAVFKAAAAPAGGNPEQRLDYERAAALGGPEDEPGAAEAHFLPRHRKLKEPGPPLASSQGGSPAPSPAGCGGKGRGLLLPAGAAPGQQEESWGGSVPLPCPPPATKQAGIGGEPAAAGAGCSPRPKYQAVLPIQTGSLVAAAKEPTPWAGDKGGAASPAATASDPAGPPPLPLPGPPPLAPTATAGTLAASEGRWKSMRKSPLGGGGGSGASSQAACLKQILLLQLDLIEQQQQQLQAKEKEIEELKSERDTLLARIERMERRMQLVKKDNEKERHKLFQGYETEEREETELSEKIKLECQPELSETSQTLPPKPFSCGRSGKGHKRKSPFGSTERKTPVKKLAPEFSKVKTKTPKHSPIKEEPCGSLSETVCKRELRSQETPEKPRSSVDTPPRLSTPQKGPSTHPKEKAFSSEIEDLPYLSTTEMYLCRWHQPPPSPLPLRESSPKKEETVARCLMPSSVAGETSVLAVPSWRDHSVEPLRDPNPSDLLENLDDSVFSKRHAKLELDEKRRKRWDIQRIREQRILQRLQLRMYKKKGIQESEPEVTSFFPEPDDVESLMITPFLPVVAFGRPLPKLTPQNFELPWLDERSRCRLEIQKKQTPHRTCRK
Chain of UniProt P03886 (P03886 whole entry, looked up): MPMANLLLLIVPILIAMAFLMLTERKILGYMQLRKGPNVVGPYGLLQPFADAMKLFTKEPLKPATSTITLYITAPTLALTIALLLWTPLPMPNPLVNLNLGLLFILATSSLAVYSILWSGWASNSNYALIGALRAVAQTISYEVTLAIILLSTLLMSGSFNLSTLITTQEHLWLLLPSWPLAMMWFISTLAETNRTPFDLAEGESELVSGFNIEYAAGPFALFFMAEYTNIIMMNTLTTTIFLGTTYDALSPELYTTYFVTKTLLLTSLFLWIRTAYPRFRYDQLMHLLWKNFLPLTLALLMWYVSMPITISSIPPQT

Row | Target | log2 fold change [1] | log2 fold change [2] | log2 fold change [3] | log2 fold change [4] | log2 fold change (Nexturastat A) | log2 fold change (vemurafenib) | log2 fold change [5] | log2 fold change [6] | log2 fold change (givinostat) | log2 fold change (barasertib)
1 | OXSM (UniProt Q9NWU1) | -0.023 | -0.057 | 0.023 | 0.003 | -0.061 | 0.01 | 0.045 | -0.03 | -0.234 (active) | -0.034
2 | MRPL47 (UniProt Q9HD33) | 0.035 | -0.045 | -0.03 | -0.078 | 0.139 | -0.117 | -0.097 | 0.073 | 0.052 | -0.047
3 | MT-ND1 (UniProt P03886) | -0.002 | 0.028 | -0.008 | -0.034 | 0.021 | 0.168 | 0.208 | 0.019 | 0.057 | 0.127
4 | MT-ATP6 (UniProt P00846) | -0.009 | 0.041 | 0.008 | 0.026 | -0.133 | -0.159 | -0.043 | -0.014 | -0.074 | 0.567
5 | NCL (UniProt P19338) | -0.017 | -0.056 | -0.077 | -0.126 | 0.275 | -0.139 | -0.036 | 0.145 | 0.085 | -0.101
6 | MRPS26 (UniProt Q9BYN8) | 0.021 | -0.083 | 0.002 | -0.03 | 0.075 | -0.004 | 0.049 | -0.056 | 0.098 | 0.026
7 | NECTIN2 (UniProt Q92692) | -0.006 | -0.026 | 0.037 | -0.049 | -0.117 | 0.016 | 0.019 | 0.005 | -0.025 | -0.024
8 | NA, A0A096LPI6 | -0.018 | 0.032 | 0.051 | 0.039 | -0.093 | 0.008 | 0.052 | -0.033 | -0.055 | -0.003
9 | MINK1 (UniProt Q8N4C8) | -0.04 | 0.038 | -0.003 | 0.029 | -0.007 | -0.004 | 0.024 | 0.003 | -0.007 | -0.016
10 | MRPS33 (UniProt Q9Y291) | 0.075 | -0.078 | -0.025 | -0.004 | 0.098 | 0.023 | 0.073 | -0.042 | 0.043 | -0.015
11 | NASP (UniProt P49321) | 0.012 | -0.033 | 0 | 0.009 | -0.058 | 0.037 | 0.038 | -0.006 | 0.001 | 0.027
12 | PAAF1 (UniProt Q9BRP4) | -0.026 | -0.005 | 0.016 | 0.003 | -0.035 | -0.028 | 0.019 | -0.038 | 0.023 | 0.021
13 | NUP160 (UniProt Q12769) | 0.006 | 0.037 | 0.023 | 0.017 | -0.037 | -0.01 | 0.083 | 0.002 | 0.018 | 0.062
14 | NOL11 (UniProt Q9H8H0) | -0.023 | 0.029 | 0.004 | 0.013 | -0.024 | -0.026 | 0.003 | -0.016 | 0.015 | -0.021
15 | NME1 isoform 2 (UniProt P15531) | -0.054 | 0.047 | 0.029 | -0.006 | -0.067 | -0.003 | -0.045 | -0.092 | -0.07 | -0.108
16 | MSL1 (UniProt Q68DK7) | -0.014 | 0.037 | -0.026 | 0.039 | 0.185 | -0.02 | -0.001 | 0.05 | 0.197 | -0.002
17 | NOB1 (UniProt Q9ULX3) | 0.039 | 0.047 | 0.012 | 0.027 | 0.034 | 0.055 | 0.031 | 0.182 | 0.055 | 0.041
18 | NOP58 (UniProt Q9Y2X3) | -0.055 | -0.012 | -0.058 | -0.073 | 0.161 | 0.046 | 0.041 | 0.081 | 0.072 | -0.075
19 | MRPS17 (UniProt Q9Y2R5) | 0.055 | -0.095 | -0.014 | 0.008 | 0.085 | 0.084 | 0.031 | 0.095 | -0.103 | 0.01
20 | MNAT1 (UniProt P51948) | 0.004 | -0.006 | 0.001 | 0.001 | 0.043 | -0.006 | 0.039 | -0.037 | 0.069 | -0.003
21 | NUDT16 (UniProt Q96DE0) | -0.031 | -0.005 | -0.008 | -0.03 | -0.003 | 0.163 | 0.019 | -0.041 | -0.006 | 0.028
22 | NMNAT1 (UniProt Q9HAN9) | -0.079 | 0.006 | -0.09 | -0.196 | 0.132 | -0.162 | -0.139 | 0.178 | 0.042 | -0.064
23 | NDUFS4 (UniProt O43181) | 0.03 | 0.024 | -0.069 | -0.033 | 0.032 | -0.061 | -0.06 | -0.033 | -0.083 | -0.062
24 | NSMCE2 (UniProt Q96MF7) | 0.019 | -0.052 | 0.006 | 0.056 | 0.064 | -0.007 | 0.021 | 0.018 | -0.076 | 0.078
25 | OTUD4 (UniProt Q01804) | -0.038 | -0.017 | -0.035 | -0.069 | 0.055 | -0.016 | 0.007 | -0.03 | 0.05 | -0.083
26 | NFX1 (UniProt Q12986) | -0.113 | 0.051 | -0.082 | 0.004 | 0.287 | 0.148 | -0.032 | 0.17 | 0 | -0.125
27 | NUP85 (UniProt Q9BW27) | -0.02 | 0.025 | 0.102 | -0.001 | -0.041 | 0.01 | 0.019 | -0.02 | 0.015 | 0.017
28 | MTMR14 (UniProt Q8NCE2) | -0.009 | -0.048 | -0.004 | 0.02 | 0.028 | -0.02 | 0.071 | -0.016 | 0.061 | 0.019
29 | NTMT1 (UniProt Q9BV86) | 0.05 | 0.037 | -0.003 | -0.034 | -0.042 | 0.062 | 0.012 | -0.073 | -0.066 | 0.019
30 | NUMA1 (UniProt Q14980) | 0.03 | -0.029 | -0.009 | -0.073 | 0.262 | 0.02 | 0.005 | 0.132 | 0.092 | 0.005

Reference: the supplement of paper PMC10849652
